Screens deposited in PubChem BioAssay by National Center for Advancing Translational Sciences (NCATS).
Cycloheximide cs – counter-screen hit for Shiga toxin inhibitors, cycloheximide; cell reporter, cycloheximide protein synthesis inhibition counterscreen; max response, %; 12% of 300,000 active; AID 2314; in the data active = max response mostly above about 13%, no sharp cut-off; inactive = mostly below about 14%; also: read at 38.3 µM for the half of the compounds with a filed dose; 0% is about no effect
Shiga inhibitor – Shiga toxin inhibition; Vero cells, Shiga toxin protein synthesis inhibition reporter; inhibition, % at 38.7 µM; AID 2315; 9.2% of 290,000 active; in the data active = inhibition mostly above about 28%, no sharp cut-off; inactive = mostly below about 43%; also: 0% is about no effect
NS1 function inh – inhibitors of influenza NS1 protein function; 0.4% of 270,000 active; Potency, µM (titrated, usually from 46.1 µM), for the others: at the top dose activity, positive = more growth; calls by dose curve; also: potency is read from the fitted curve at half-maximal effect; actives are rising curves; nearly all actives have a fitted effect of over 50% in size
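A cell-based growth assay was used: compounds that relieve NS1-induced slow growth of budding yeast raise OD600. Assay medium was yeast nitrogen base with ammonium sulphate and -URA supplement, pH 6.0, with 2% galactose.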
Pf growth 96h – P. falciparum growth inhibition at 96 hours; P. falciparum luciferase reporter growth, 96 h; Potency, µM (highest dose often 28.7 µM), for inactives: at the top dose activity change, negative = inhibition, usual class: inhibitors; 6.9% of 320,000 active; also: potency is read from the fitted curve at half-maximal effect; % is scaled to controls: 0 for no effect and ±100 for the full control effect
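Infected RBCs, 2% Hct / 0.05% parasitemia final; luciferase-reporter P. falciparum; cpd 96 h, 37 C, 5% CO2; luciferase detection reagent; luminescence.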
Pf growth 48h – inhibits P. falciparum growth in the first generation, 48 h; P. falciparum luciferase growth in erythrocytes, 48 h; Potency, µM (top dose mostly 28.7 µM), for the others: at the highest dose activity change, negative = inhibition, usual class: inhibitors; 5.9% of 310,000 active; also: potency is read from the fitted curve at half-maximal effect; % is scaled to controls: 0 for no effect and ±100 for the full control effect
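In quantitative HTS format, infected erythrocytes bearing luciferase-reporter parasites were treated for a single generation at 37 C. Luminescence after adding detection reagent served as the growth measure.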
Sm TGR inh – inhibitors of Schistosoma mansoni thioredoxin glutathione reductase. Q962Y6. purified TGR, DTNB reduction, TNB absorbance 405 nm. Potency, µM (doses to about 114 µM), for the others: at the highest dose activity change, negative = inhibition, actives largely listed as inhibitors. 3% of 360,000 active; also: potency is read from the fitted curve at half-maximal effect; % is scaled to controls: 0 for no effect and ±100 for the full control effect; nearly all actives have a fitted effect of over 60% in size
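Kinetic colorimetric format: TGR-catalysed, NADPH-driven DTNB reduction monitored via TNB absorbance. Enzyme dispensed at 20 nM; compound exposure 15 min at room temperature before reaction start.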
* hit, by the source's call; i = inactive; ? = inconclusive; nt = not tested or not shown. Only some compounds are listed: those with a hit (about 21% of all), similar ones and a draw of the others. Unless noted, calls follow the shape of the dose curve; as a rule, active = well fitted curve in the direction sought with a large enough effect; inconclusive = small, poorly fitted or top-dose-only effect, or another doubt; inactive = no such curve, though single readings can be large; an effect the other way counts as inactive or inconclusive.

SMILES	Cycloheximide cs	Shiga inhibitor	NS1 function inh	Pf growth 96h	Pf growth 48h	Sm TGR inh
COc1cc(-c2ccc3sc(-c4ccsc4)c(C#CCO)c3c2)cc(OC)c1OC	nt	nt	nt	?	11.7µM*	?
CC(C)(C)n1[nH]c2c3c(ccc2c1=O)C(=O)c1ccccc1C3=O	24.2*	44.2	-8.1%	nt	1.31µM*	-5.3%
Cc1cc(C)c2c(CC(=O)NCc3ccco3)coc2c1	9.1	16.1	-8.9%	1.04µM*	7.9%	-11.8%
Cc1c(CNCCc2ccc(Cl)cc2)c(C(=O)O)c(C)n1-c1ccccc1	-1.6	26.5	1.7%	11.7µM*	11.8%	11.2µM*
Cc1c(NC(=O)Nc2ccccc2C(F)(F)F)sc2nc3n(c(=O)c12)CCC(C)CC3 (stereo not drawn)	nt	nt	nt	nt	nt	6.5%
COc1ccc(N(CC(=O)N/N=C/c2ccc3c(c2)OCO3)S(=O)(=O)c2ccc(NC(C)=O)cc2)cc1	-0.7	-4.9	nt	?	13.1µM*	-11.0%
CC(C)CCNC(=O)c1c(CSc2ccccc2)noc1C(=O)NCc1ccccc1	-4.2	-8.0	-10.5%	13.1µM*	?	16.4%
O=C(CCSc1ccccc1)Nc1ccc(S(=O)(=O)N2CCOCC2)cc1	8.2	6.9	-11.3%	-29.5%	nt	0.0%
O=[N+]([O-])c1cc(/C=N/OCc2c(Cl)cccc2Cl)ccc1N1CCOCC1	18.7*	15.3	-3.7%	?	?	11.6%
Cc1cc(C)cc(NC(=O)C2CCN(S(=O)(=O)c3ccc4[nH]c(=O)ccc4c3)CC2)c1	-2.7	-4.0	-1.8%	-24.7%	?	-16.5%
CC1(C)CC(N2CCN(c3ccccc3)CC2)=CC(=[N+]2CCCC2)C1	-8.9	-15.4	-16.0%	6.1%	1.65µM*	-3.8%
CCOC(=O)C1=C(Cc2ccc(C)cc2)C(=O)c2ccccc2C1=O	18.8*	10.0	-189.8%	2.33µM*	nt	8.91µM*
COC(=O)Nc1nc2ccc(SC(C)C)cc2[nH]1	nt	nt	nt	39.4%	60.0%	-0.2%
Cc1ccccc1Nc1ccc2nonc2c1[N+](=O)[O-]	-1.7	-2.8	4.3%	6.57µM*	12.2%	-22.4%
O=C(NCCCCCCNC(=O)OC1CCS(=O)(=O)C1)OC1CCS(=O)(=O)C1 (stereo not drawn)	-4.5	8.4	-1.8%	26.7%	nt	-2.1%
COc1ccc(Nc2cc(NCCCO)c([N+](=O)[O-])c3nonc23)cc1	-3.1	-2.4	3.9%	?	?	2.6%
CCOC(=O)C1(CCOc2ccccc2)CCN(Cc2ccc(O)c(Cl)c2)CC1	-1.7	12.0	4.8%	?	?	8.9%
CC1CC(NC(=O)CC#N)CC(C)(C)C1 (stereo not drawn)	-2.0	3.4	-0.4%	99.0%	45.5%	-9.4%
C=CCNC(=O)c1c(CSc2ccccc2)noc1C(=O)NCc1ccccc1	3.5	-4.1	-10.0%	?	?	7.7%
CCOCCCNC(=O)C1(O)c2ccccc2NC(=O)N1c1ccc(Cl)c(Cl)c1 (stereo not drawn)	-4.1	-1.2	4.0%	?	0.7%	-6.2%
Cc1ccc(Cl)cc1N1CCN(C(=O)C2CCN(c3nnc(-n4cccc4)s3)CC2)CC1	-1.3	-1.4	-64.4%	?	13.1µM*	0.7%
CCN1CCN(c2nc3ccccc3s2)CC1	33.1*	76.6*	-6.5%	i	105.3%	4.0%
COc1ccc(C(=O)COC(=O)CCN2C(=O)C3C4CCC(C4)C3C2=O)cc1 (stereo not drawn)	-6.9	33.3	nt	-15.0%	7.5%	2.0%
COc1ccc(OCC(=O)Nc2ccc(NC(=O)c3ccco3)cc2)cc1	24.3*	78.1*	-59.3%	nt	3.8%	4.3%
CCCCOc1ccc(C(=O)N2CCCC2)cc1	36.0*	102.7*	-6.9%	nt	105.7%	-35.7%
SMILES	Cycloheximide cs	Shiga inhibitor	NS1 function inh	Pf growth 96h	Pf growth 48h	Sm TGR inh
O=C(NCCc1ccccn1)c1ccc(OC2CCN(Cc3ccccn3)CC2)cc1	83.1*	64.1*	6.2%	6.7%	-12.8%	-10.8%
CC1CCN(S(=O)(=O)c2ccc(NC(=O)Cc3cccs3)cc2)CC1	-3.7	-27.1	10.6%	-32.4%	nt	-22.1%
O=C(NCC1CCCO1)C(c1cccs1)N(Cc1ccccc1Cl)C(=O)c1ccc(-c2ccccc2)[nH]1 (stereo not drawn)	1.0	-5.8	26.4%	18.6%	5.22µM*	-8.0%
COc1ccccc1NC1=NCCS1	-5.9	-14.3	-4.4%	nt	20.2%	-4.7%
Cc1ccc(N2CC(O)=C(c3ccccc3)C2=N)cc1	17.7*	24.2	nt	59.7%	22.6%	-2.3%
O=C1NCN(c2ccccc2)C12CCN(CCCOc1ccc(F)cc1)CC2	nt	nt	nt	-14.9%	16.9µM*	nt
c1ccc2c(c1)nnn2CN1CCOCC1	nt	nt	0.0%	nt	nt	nt
CCc1cccc(C)c1NC(=O)CNCc1ccccc1	-2.4	-1.3	-3.1%	-10.7%	1.5%	-5.1%
O=C(COc1ccc(Cl)cc1Cl)c1ccc[nH]1	30.7*	57.1*	-4.7%	171.6%	37.8%	11.7%
CCOC(=O)c1[nH]c2ccccc2c1NC(=S)Nc1cccc(C)c1	31.7*	26.9	16.9%	59.1%	86.5%	-23.3%
CCOC(=O)c1c(NC(=O)c2cc3nc(-c4ccccc4)cc(C(F)(F)F)n3n2)sc2c1CCC(C)C2 (stereo not drawn)	nt	nt	nt	nt	nt	0.9%
Fc1ccccc1COc1ccc(Br)cc1CNCc1cccnc1	6.1	10.9	1.2%	?	13.1µM*	8.5%
Cc1cccc(C(=O)NCc2nnc(SCC(=O)NC3CCCC3)n2C)c1	-3.0	-5.4	6.0%	7.1%	18.1%	-1.5%
Cc1ccccc1OCCn1c(=N)n(C(C)C)c2ccccc21	nt	nt	nt	nt	nt	-5.7%
COc1ccc(C(=O)Nc2cc(Cl)ccc2OC(=O)c2ccc(OC)cc2)cc1	65.5*	89.1*	-4.7%	-84.8%	-64.5%	0.0%
COc1ccc(Cc2noc(-c3ccc(C)cc3)n2)cc1	28.7*	72.4*	?	6.8%	72.9%	11.1%
Cc1ccccc1C1CC(=O)Nc2ccc3ccccc3c21 (stereo not drawn)	nt	nt	nt	nt	nt	5.3%
COc1ccc(/C=N/NC(=O)c2ccccc2O)cc1Cn1nnc2ccccc21	21.7*	50.2*	-13.9%	8.1%	-11.2%	7.2%
Cc1cccc(Nc2n[nH]c(C)c2[N+](=O)[O-])c1	63.1*	107.0*	-4.2%	3.4%	132.1%	-3.1%
O=C(Nc1ccccc1)OCc1cncs1	21.6	32.1*	-2.4%	21.0%	25.0%	31.7%
O=C1CC(Nc2ccc3ccccc3c2)C(=O)N1Cc1ccccc1 (stereo not drawn)	-0.5	-12.6	2.0%	nt	-21.2%	-30.5%
O=C(Nc1nc2ccc(S(=O)(=O)N3CCCC3)cc2s1)c1ccco1	14.8	-0.7	17.1%	67.8%	23.4%	-10.1%
CCCC1c2ccc(C)n2CCN1C(=O)Nc1ccccc1Cl (stereo not drawn)	26.2*	73.6*	2.6%	2.62µM*	?	35.5µM*
